Experimental data published in PubChem BioAssay (NCI).
This is part of a sample that, as a whole, favours compounds with a hit. Of some 83,000 tested, about 20% had one in any assay.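 For each line, cells grew in 96-well plates with the test compound present at a single concentration for 48 hours.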 Calls of active or inactive are those of the source. How the source made its calls: active means growth percent below 10; inactive means the rest.

System: M14 melanoma
Assay: NCI-60 one-dose screen, 48 h (100 = growth as untreated, 0 = no growth, -100 = all killed)
Conditions: 10 µM unless noted

| SMILES | growth |
| --- | --- |
| CC(=O)NNC(=O)c1sc(NC(C)=O)nc1C | 115% (inactive) |
| Nc1ccc(S(=O)(=O)c2ccc(NO)cc2)cc1 | 117% (inactive) |
| Cc1c(Cc2ccccc2)c(=O)oc2c(C)c(OCC(=O)n3nc(C#N)cc3N)ccc12 | 96.3% (inactive) |
| NC(=O)CC(NC(=O)COc1ccc(Cl)cc1Cl)C(=O)O (stereo not given) | 106% (inactive) |
| CCCCCCCCC1OC1CCCCCCCC(=O)O (stereo not given) | 105% (inactive) |
| CC(=O)/C(=C/c1ccc(-c2ccccc2)cc1)C(=O)c1ccccc1 | 79.8% (inactive) |
| COc1ccc(-c2nc(Nc3nc4ccccc4[nH]3)nc(N)c2C#N)cc1 | 99.5% (inactive) |
| CCC(CCCN1C(=O)c2ccccc2C1=O)Nc1cc(OC)cc2cccnc12 (stereo not given) | -100% (active) |
| CC(=O)OC1/C=C\CC/C=C\C1 (stereo not given) | 104% (inactive) |
| CCc1ccc(C(=Nc2ccc(N(C)C(=O)CN3CCN(C)CC3)cc2)c2c(O)[nH]c3ccc(C(=O)OC)cc23)cc1 | -86.7% (active) |
| c1ccc2[nH]c(-c3ccc(OCCCCCOc4ccc(-c5nc6ccccc6[nH]5)cc4)cc3)nc2c1 | -38.6% (active) |
| Oc1ccc(CN(Cc2ccc(C(F)(F)F)cc2)Cc2ccc(O)c3ncccc23)c2cccnc12 | 3.46% (active) |
| COc1ccc2nc3cc(Cl)ccc3c(NCCCNC(C)=O)c2c1 | 44.4% (inactive) |
| O=C(N/N=C\c1ccc(Cl)cc1)C(=O)N/N=C\c1ccc(Cl)cc1 | 103% (inactive) |
| Cc1nc2c(nnn2-c2ccccc2)c2nc(-c3ccccc3)oc(=O)c12 | 102% (inactive) |
| COC(=O)c1ccc2[nH]c(O)c(C(=Nc3ccc(N(C)C(=O)CN4CCN(C)CC4)cc3)c3ccc(N)cc3)c2c1 | 88% (inactive) |
| Cc1nc(N)sc1C(=O)NCCO | 112% (inactive) |
| CC(=O)Nc1nc(C)c(C(=O)N/N=C/N2CCOCC2)s1 | 113% (inactive) |
| O=C(O)CC1Cc2ccccc2C1C(=O)O (stereo not given) | 95.9% (inactive) |
| Cc1ccc2c(c1)C(=O)CCS2 | 96.1% (inactive) |

| SMILES | growth |
| --- | --- |
| CCC(C)(C)c1ccc(OCCCCCCN2CCNCC2)cc1 | 65.5% (inactive) |
| c1ccc(Nc2ccccn2)cc1 | 107% (inactive) |
| Brc1ccc(-c2nc3ccccc3s2)cc1 | 97.7% (inactive) |
| O=C1/C(=N\c2cc(=O)[nH]n2S(=O)(=O)c2ccccc2)Nc2ccccc21 | 91.1% (inactive) |
| CCCC(C)c1cc(Cc2cc(Cl)cc(Cl)c2O)c(O)c(Cc2cc(Cl)cc(Cl)c2O)c1 (stereo not given) | 7.97% (active) |
| c1ccc(Nc2ncc3c(n2)-c2cccn2CC3)cc1 | 91.7% (inactive) |
| CC1=C(C)C(=O)C(C(C)C2=C(C)C(=O)C(C)=C(C)C2=O)=C(C)C1=O | 108% (inactive) |
| C=CCSc1nnc(COc2ccc3c(C)c(Cc4ccccc4)c(=O)oc3c2C)o1 | 102% (inactive) |
| CCOc1nc(-c2ccccc2)cc2c(O)c(C(=O)N/N=C/c3ccccc3O)[nH]c(=O)c12 | 101% (inactive) |
| CC(=O)Nc1nc(C)c(C(=O)NNC(=O)Nc2ccccc2)s1 | 107% (inactive) |
| c1cc[c]([Bi]([c]2ccccc2)[c]2ccccc2)cc1 | 94% (inactive) |
| COc1cc(NC(=O)CSc2nc3ccc(Cl)cc3c(=O)n2-c2ccc(F)cc2)cc(OC)c1OC | 84.8% (inactive) |
| CC(=O)Nc1nc(C)c(C(=O)NN)s1 | 113% (inactive) |
| COC(=O)C(C)[C@H]1CC[C@@H]2[C@]1(C)CC=C1[C@]23C=C[C@]2(C[C@@H](OC(C)=O)CC[C@]12C)C(C(=O)OC)C3C(=O)OC (stereo not given in full) | 96.5% (inactive) |
| Cc1nc2c(nnn2-c2ccccc2)c2nc(-c3ccc(Cl)cc3)oc(=O)c12 | 108% (inactive) |
| CCCCCCCCC/C(=N\NC(=O)c1ccncc1)c1ccc(O)c(O)c1O | 8.78% (active) |
| CNCCCNCCCCNCCCN1C(=O)c2ccc3c4c(ccc(c24)C1=O)C(=O)N(CCCNCc1ccccc1OC)C3=O | 24% (inactive) |
| Cc1nc(NC(=S)Nc2ccc(F)cc2)sc1C(=O)NNC(=S)Nc1ccc(F)cc1 | 51% (inactive) |
| CCOc1ccc(/C=N/NC(=O)c2cccc3ccccc23)cc1OCC | 123% (inactive) |
| O=C(/C=C/c1ccc(Br)cc1)c1ccccc1 | 87.6% (inactive) |
